{"source": "PubChem BioAssay AID1259421", "about": "(Broad Institute, 2018)", "note": "“And” between values parts separate entries of the source, which are not always exact repeats. Identical values can stand only once. About 610 (9.5%) of roughly 6,400 compounds were called active. No stated cut-off is given here; in the data, active means activity change below about -70%; inconclusive means no clear call, values can overlap the other calls; inactive means above that. Shown is part of a subset that was picked to be rich in actives. Some structures have more than one record in an assay (separate samples or runs), and their calls can disagree."}
{"test": "Toxoplasma gondii ME49Luc growth in HeLa cells, luciferase, no IFN-y, primary screen (AID 1259421)", "conditions": "T. gondii ME49Luc in HeLa, 72 h, stronger effect = lower value, concentration not given here"}
{"compound": "CCCCCOC(=O)Nc1nc(=O)n([C@@H]2O[C@H](C)[C@@H](O)[C@H]2O)cc1F", "activity change, negative = inhibition": "-63.1% (inactive) and -62.7% (inactive)"}
{"compound": "Nc1nonc1C(=Nc1ccc(F)c(Cl)c1)NO", "activity change, negative = inhibition": "17% (inactive)"}
{"compound": "O=C(O)c1ccc(NC2OCC(O)C(O)C2O)cc1", "note": "(stereo not given)", "activity change, negative = inhibition": "11.7% (inactive)"}
{"compound": "Nc1nc(=O)n([C@H]2C[C@H](O)[C@@H](CO)O2)cc1F", "activity change, negative = inhibition": "-94.3% (active)"}
{"compound": "CC(=O)OC1C(=O)C2(C)C(O)CC3OCC3(OC(C)=O)C2C(OC(=O)c2ccccc2)C2(O)CC(OC(=O)C(O)C(NC(=O)c3ccccc3)c3ccccc3)C(C)=C1C2(C)C", "note": "(stereo not given)", "activity change, negative = inhibition": "-87.7% (active)"}
{"compound": "C[C@H]1CNCCCN1S(=O)(=O)c1cccc2cncc(F)c12", "activity change, negative = inhibition": "-2.52% (inactive)"}
{"compound": "NC(=S)N=Nc1ccc(NN=C(N)N)cc1", "activity change, negative = inhibition": "5.33% (inactive)"}
{"compound": "C#CCN(C)CCCOc1ccc(Cl)cc1Cl", "activity change, negative = inhibition": "20.2% (inactive) and 29.2% (inactive)"}
{"compound": "C[C@H](Oc1cc(-c2cnn(C3CCNCC3)c2)cnc1N)c1c(Cl)ccc(F)c1Cl", "activity change, negative = inhibition": "-84.6% (active) and 9.96% (inactive)"}
{"compound": "O=C1C=CC(=O)C2=C1C1c3ccccc3C2c2ccccc21", "activity change, negative = inhibition": "-2.66% (inactive)"}
{"compound": "O=C(O)[C@H](O)[C@H](O)[C@@H](O)[C@H](O)[C@H](O)CO", "activity change, negative = inhibition": "15.3% (inactive) and -2.15% (inactive)"}
{"compound": "C[C@@H]1CCCN1CCc1cc2cc(-c3ccc(C#N)cc3)ccc2o1", "activity change, negative = inhibition": "3.6% (inactive)"}
{"compound": "COC(=O)c1ccccc1NC(=O)c1ccc(F)cc1", "activity change, negative = inhibition": "31.7% (inactive) and 41.2% (inactive)"}
{"compound": "CC(C)[C@H](N)C(=O)OCCOCn1cnc2c(=O)[nH]c(N)nc21", "activity change, negative = inhibition": "9.53% (inactive) and 3.52% (inactive)"}
{"compound": "OC[C@H]1O[C@@H](n2cnc3c(NC4CCCC4)ncnc32)[C@H](O)[C@@H]1O", "activity change, negative = inhibition": "13.5% (inactive)"}
{"compound": "Cc1cc(Nc2nc(N[C@@H](C)c3ncc(F)cn3)ncc2Cl)n[nH]1", "activity change, negative = inhibition": "2.85% (inactive)"}
{"compound": "O=C(Nc1ccncc1)Nc1ccc(-c2nc(N3CCOCC3)nc(N3C4CCC3COC4)n2)cc1", "activity change, negative = inhibition": "-80% (active)"}
{"compound": "COc1cc2ncnc(Nc3cccc(O)c3)c2cc1OC", "activity change, negative = inhibition": "10.5% (inactive)"}
{"compound": "Nc1nc2c(ncn2[C@@H]2O[C@@H](CO)[C@@H](O)[C@H]2O)c(=O)[nH]1", "activity change, negative = inhibition": "-3.02% (inactive)"}
{"compound": "COc1cc(OC)c2ccc(=O)oc2c1", "activity change, negative = inhibition": "1.05% (inactive)"}
